Measurements taken from PubChem BioAssay (Tox21).
Inconclusive results are not listed. Entries that show only a call come without a potency. Activity calls are given as the source filed them. Calls follow the shape of the dose curve; as a rule, active = well fitted curve in the direction sought with a large enough effect in the repeat runs; inconclusive = weak or mixed curves; inactive = no such curve, though single readings can be large; an effect the other way counts as inactive or inconclusive.

What was measured:
[1] = qHTS assay to identify small molecule antagonists of the glucocorticoid receptor (GR) signaling pathway - cell viability counter screen (AID 720693); conditions: GR-bla HeLa viability, CellTiter-Glo luminescence, 18 h, with 5 nM dexamethasone present; series mostly up to 58.5 µM; also: nearly all actives have a fitted effect of over 55% in size; also: potency is read from the fitted curve at half-maximal effect
[2] = qHTS assay for identifying genotoxic compounds that show differential cytotoxicity against isogenic chicken DT40 cell lines with known DNA damage response pathways - wild type cell line (AID 743012); conditions: DT40 wild type chicken cells viability, CellTiter-Glo, 40 h; series mostly up to 68.4 µM; also: nearly all actives have a fitted effect of over 60% in size; also: potency is read from the fitted curve at half-maximal effect
In short: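 Cells (DT40 wild type, 300/well) are treated with DMSO-dissolved compounds after a ~0.5 h pre-incubation and kept 40 h at 37 C/5% CO2. Viability is then measured by CellTiter-Glo luminescence following 30 min at room temperature.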

[3] = qHTS assay for identifying genotoxic compounds that show differential cytotoxicity against isogenic chicken DT40 cell lines with known DNA damage response pathways - Rev3 mutant cell line (AID 743014); conditions: chicken DT40 Rev3-/- viability, CellTiter-Glo, 40 h; series mostly up to 68.4 µM; also: nearly all actives have a fitted effect of over 55% in size; also: potency is read from the fitted curve at half-maximal effect
[4] = qHTS assay for identifying genotoxic compounds that show differential cytotoxicity against isogenic chicken DT40 cell lines with known DNA damage response pathways - Rad54/Ku70 mutant cell line (AID 743015); conditions: DT40 Rad54/Ku70 mutant viability, CellTiter-Glo, 40 h; series mostly up to 66.8 µM; also: nearly all actives have a fitted effect of over 60% in size; also: potency is read from the fitted curve at half-maximal effect
[5] = qHTS assay to identify small molecule antagonists of the androgen receptor (AR) signaling pathway - cell viability counter screen (AID 743033; also: nearly all actives have a fitted effect of over 45% in size; also: potency is read from the fitted curve at half-maximal effect); conditions: AR-bla HEK293 viability, CellTiter-Glo luminescence, 16 h; series mostly up to 58.5 µM
[6] = qHTS assay to identify small molecule antagonists of the androgen receptor (AR) signaling pathway using the MDA cell line - cell viability counter screen (AID 743041; also: nearly all actives have a fitted effect of over 45% in size; also: potency is read from the fitted curve at half-maximal effect); conditions: MDA-kb2 viability, CellTiter-Fluor, 16 h, cells co-treated with R1881 androgen agonist; series mostly up to 70.3 µM
In short: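 MDA-kb2 AR-luc human breast carcinoma cells (MMTV-luciferase, AR/GR responsive) were treated with compounds plus R1881 agonist for 16 h at 37 °C. Viability was read as CellTiter-Fluor fluorescence in the same wells as the reporter assay.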

[7] = molecular target: Androgen receptor (Homo sapiens) (UniProt P10275); assay: qHTS assay to identify small molecule agonists of the androgen receptor (AR) signaling pathway using the MDA cell line (AID 743040; also: nearly all actives have a fitted effect of over 20% in size); conditions: MDA-kb2 AR-luc cells, MMTV luciferase, 16 h; series mostly up to 70.3 µM
Chain of Androgen receptor (Homo sapiens) (P10275 whole entry, looked up): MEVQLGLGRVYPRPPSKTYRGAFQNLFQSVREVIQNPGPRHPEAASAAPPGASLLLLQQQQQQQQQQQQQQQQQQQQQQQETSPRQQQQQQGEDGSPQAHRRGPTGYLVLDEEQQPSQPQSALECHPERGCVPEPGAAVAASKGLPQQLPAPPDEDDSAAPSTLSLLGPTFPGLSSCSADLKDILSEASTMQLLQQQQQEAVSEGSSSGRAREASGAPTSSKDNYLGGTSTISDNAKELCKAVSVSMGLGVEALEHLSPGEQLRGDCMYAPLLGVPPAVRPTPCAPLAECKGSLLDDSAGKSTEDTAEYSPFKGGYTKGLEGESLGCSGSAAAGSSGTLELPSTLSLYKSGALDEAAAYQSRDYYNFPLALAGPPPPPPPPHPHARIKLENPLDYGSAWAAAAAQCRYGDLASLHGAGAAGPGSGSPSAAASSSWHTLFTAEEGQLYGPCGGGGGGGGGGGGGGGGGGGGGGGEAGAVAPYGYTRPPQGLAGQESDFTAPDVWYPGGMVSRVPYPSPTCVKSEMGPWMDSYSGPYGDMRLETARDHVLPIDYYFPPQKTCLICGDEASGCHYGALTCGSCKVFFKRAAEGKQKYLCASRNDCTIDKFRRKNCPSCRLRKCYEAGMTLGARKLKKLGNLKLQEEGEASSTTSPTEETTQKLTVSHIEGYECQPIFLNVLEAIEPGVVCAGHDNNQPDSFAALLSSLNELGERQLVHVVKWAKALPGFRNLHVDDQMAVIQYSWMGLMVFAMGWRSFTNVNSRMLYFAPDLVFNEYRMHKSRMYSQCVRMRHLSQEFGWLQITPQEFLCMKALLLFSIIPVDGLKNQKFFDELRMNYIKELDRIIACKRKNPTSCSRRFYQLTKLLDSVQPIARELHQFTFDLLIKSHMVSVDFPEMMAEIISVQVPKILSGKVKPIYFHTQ
In short: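 MDA-kb2 breast carcinoma cells stably carrying an MMTV-driven luciferase reporter (AR- and GR-responsive) were seeded and held 5 h at 37C, 0% CO2, then exposed to compounds in DMSO for 16 h. Luminescence was read 30 min after ONE-Glo addition.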

[8] = molecular target: Androgen receptor (Homo sapiens) (UniProt P10275); assay: qHTS assay to identify small molecule antagonists of the androgen receptor (AR) signaling pathway using the MDA cell line (AID 743042; also: nearly all actives have a fitted effect of over 55% in size; also: potency is read from the fitted curve at half-maximal effect); conditions: MDA-kb2 AR-luc, MMTV luciferase, R1881 antagonist, 16 h; series mostly up to 70.3 µM
In short: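 MDA-kb2 cells (human breast carcinoma, stably carrying an MMTV-luciferase reporter responsive to AR and GR) were plated at 3,000 cells/well and preincubated 5 hr at 37C, then given compound plus R1881 agonist for 16 h. ONE-Glo luminescence was read.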

Structure (SMILES) | Potency [1] | Potency [2] | Potency [3] | Potency [4] | Potency [5] | Potency [6] | Potency [7] | Potency [8]
CCNC(=O)[C@@H]1CCCN1C(=O)[C@H](CCCN=C(N)N)NC(=O)[C@H](CC(C)C)NC(=O)[C@@H](CC(C)C)NC(=O)[C@H](Cc1ccc(O)cc1)NC(=O)[C@H](CO)NC(=O)[C@H](Cc1c[nH]c2ccccc12)NC(=O)[C@H](Cc1cnc[nH]1)NC(=O)[C@@H]1CCC(=O)N1 | inactive | inactive | inactive | inactive | inactive | inactive |  | 
NCCCNCCCCNC(=O)C(O)NC(=O)CCCCCCN=C(N)N (stereo not drawn) | inactive | 1060 nM (active) | 1680 nM (active) | 841 nM (active) | inactive | inactive |  | 
CCCCCCC(=O)O[C@H]1CC[C@H]2[C@@H]3CCc4cc(O)ccc4[C@H]3CC[C@]12C | inactive | inactive | inactive | inactive | inactive | inactive |  | 
C[C@]12CC[C@@H]3c4ccc(O)cc4CC[C@H]3[C@@H]1CC[C@@H]2OP(=O)(O)O | inactive | inactive | inactive | inactive | inactive | inactive |  | 
CS(=O)(=O)Nc1cc2occ(NC=O)c(=O)c2cc1Oc1ccccc1 | inactive | inactive | inactive | inactive | inactive | inactive | inactive | inactive
NC[C@@H]1O[C@H](O[C@H]2[C@@H](O)[C@H](O[C@@H]3[C@@H](O)[C@H](N)C[C@H](N)[C@H]3O[C@H]3O[C@H](CO)[C@@H](O)[C@H](O)[C@H]3N)O[C@@H]2CO)[C@H](N)[C@@H](O)[C@@H]1O | inactive | inactive | inactive | inactive | inactive | inactive |  | 
CCCCC(F)(F)[C@@]1(O)CC[C@H]2[C@@H](CC(=O)[C@@H]2CCCCCCC(=O)O)O1 | inactive | inactive | inactive | inactive | inactive | inactive | inactive | inactive
OC[C@H]1O[C@@H](n2cnc3c2NC=NC[C@H]3O)C[C@@H]1O | inactive | inactive | inactive | inactive | inactive | inactive |  | 
CC(=O)[C@@]1(O)CC[C@H]2[C@@H]3C=C(Cl)C4=CC(=O)[C@@H]5C[C@@H]5[C@]4(C)[C@H]3CC[C@@]21C | inactive | inactive | inactive | inactive | inactive | inactive |  | 
CCN(CC)CCOc1ccccc1OC | inactive | inactive | inactive | inactive | inactive | inactive |  | 
Cc1cccc(C)c1Nc1ncccc1C(=O)O | inactive | inactive | inactive | inactive | inactive | inactive | inactive | inactive
CC(O)[C@@H]1NC(=O)[C@H](CCCCN)NC(=O)[C@@H](Cc2c[nH]c3ccccc23)NC(=O)[C@H](Cc2ccccc2)NC(=O)[C@@H](NC(=O)[C@H](N)Cc2ccccc2)CSSC[C@@H](C(=O)N[C@H](CO)[C@@H](C)O)NC1=O (stereo partly drawn) | inactive | inactive | inactive | inactive | inactive | inactive |  | 
CO[C@H]1C[C@@H]2CC[C@@H](C)[C@@](O)(O2)C(=O)C(=O)N2CCCC[C@H]2C(=O)O[C@H]([C@H](C)C[C@@H]2CC[C@@H](OCCO)[C@H](OC)C2)CC(=O)[C@H](C)/C=C(\C)[C@@H](O)[C@@H](OC)C(=O)[C@H](C)C[C@H](C)/C=C/C=C/C=C/1C | 23900 nM (active) | 9.4 nM (active) | 7.5 nM (active) | 16.8 nM (active) | inactive |  | inactive | 23700 nM (active)
CCCCc1cc2c(=O)c(C(=O)OC)c[nH]c2cc1OCc1ccccc1 | inactive | inactive | inactive | inactive | inactive | inactive |  | 
O=C1c2ccccc2C(=O)C1c1ccc(Cl)cc1 | inactive | inactive | inactive | inactive | inactive |  | inactive | inactive
C[C@]12CC[C@@H]3c4ccc(OS(=O)(=O)O)cc4CC[C@H]3[C@@H]1CCC2=O | inactive | inactive | inactive | inactive | inactive | inactive |  | 
C[C@@H]1C/C=C/C=C/C=C/C=C/[C@H](O[C@@H]2O[C@H](C)[C@@H](O)[C@H](N)[C@@H]2O)C[C@@H]2O[C@](O)(C[C@@H](O)C[C@H]3O[C@@H]3/C=C/C(=O)O1)C[C@H](O)[C@H]2C(=O)O | inactive | inactive | inactive | inactive | inactive | inactive |  | 
CCCCCCCCCCCCCCCC(=O)OCCC1CCN(CCCN2c3ccccc3Sc3ccc(S(=O)(=O)N(C)C)cc32)CC1 | inactive | inactive | inactive | inactive | inactive | inactive |  | 
CCCC(=O)Nc1ncnc2c1ncn2[C@@H]1O[C@@H]2COP(=O)(O)O[C@H]2[C@H]1OC(=O)CCC | inactive | inactive | inactive | inactive | inactive | inactive |  | 

Structure (SMILES) | Potency [1] | Potency [2] | Potency [3] | Potency [4] | Potency [5] | Potency [6] | Potency [7] | Potency [8]
Cc1cc2nc3c(=O)[nH]c(=O)nc-3n(C[C@H](O)[C@H](O)[C@H](O)COP(=O)(O)OP(=O)(O)OC[C@H]3O[C@@H](n4cnc5c(N)ncnc54)[C@H](O)[C@@H]3O)c2cc1C | inactive | inactive | inactive | inactive | inactive |  | inactive | inactive
Cn1cc(NC(=O)c2cc(NC(=O)c3cc(NC=O)cn3C)cn2C)cc1C(=O)NCCC(=N)N | inactive | inactive | inactive | inactive | inactive | inactive |  | 
CO[C@H]1C[C@H](O[C@@H]2/C(C)=C/C[C@@H]3C[C@@H](C[C@]4(CC[C@H](C)[C@@H](C5CCCCC5)O4)O3)OC(=O)[C@@H]3C=C(C)/C(=N/O)[C@H]4OC/C(=C\C=C\[C@@H]2C)[C@]43O)O[C@@H](C)[C@@H]1O | inactive | inactive | inactive | inactive | inactive | inactive |  | 
CC(=O)N=c1sc(S(N)(=O)=O)nn1C | inactive | inactive | inactive | inactive | inactive | inactive |  | 
N=C(N)c1ccc(OCCCOc2ccc(C(=N)N)cc2Br)c(Br)c1 | inactive | 5960 nM (active) | 8410 nM (active) | 6680 nM (active) | inactive | inactive |  | 
CCC(=O)O[C@]1(C(=O)CCl)[C@@H](C)C[C@H]2[C@@H]3C[C@H](F)C4=CC(=O)C=C[C@]4(C)[C@@]3(F)[C@@H](O)C[C@@]21C | inactive | 11900 nM (active) | 7500 nM (active) | 23700 nM (active) | inactive | inactive |  | 
CN=C1C=CC(=C(c2ccc(N(C)C)cc2)c2ccc(N(C)C)cc2)C=C1 | 7560 nM (active) | 531 nM (active) | 1060 nM (active) | 750 nM (active) | 535 nM (active) | 7500 nM (active) | inactive | 3760 nM (active)
CCC[C@@]1(CCc2ccccc2)CC(O)=C([C@H](CC)c2cccc(NS(=O)(=O)c3ccc(C(F)(F)F)cn3)c2)C(=O)O1 | inactive | inactive | inactive | inactive | inactive | inactive |  | 
CC(C)(C)NCC(O)c1ccc(O)c(CO)n1 (stereo not drawn) | inactive | inactive | inactive | inactive | inactive | inactive |  | 
CO[C@H]1C[C@H](O[C@H]2[C@H](C)O[C@@H](O[C@@H]3/C(C)=C/C[C@@H]4C[C@@H](C[C@]5(C=C[C@H](C)[C@@H](C6CCCCC6)O5)O4)OC(=O)[C@@H]4C=C(C)[C@@H](O)[C@H]5OC/C(=C\C=C\[C@@H]3C)[C@]54O)C[C@@H]2OC)O[C@@H](C)[C@@H]1O | 7560 nM (active) | 5310 nM (active) | 6680 nM (active) | 5960 nM (active) | inactive | inactive |  | 
CN1CCN(C(c2ccccc2)c2ccc(Cl)cc2)CC1 (stereo not drawn) | inactive | 9020 nM (active) | 10100 nM (active) | 11400 nM (active) | inactive | inactive |  | 
COc1ccc(C2NC(=S)N3C(c4ccc(OC)c(OC)c4)NC(=S)N23)cc1OC (stereo not drawn) | inactive | 6.7 nM (active) | 10.6 nM (active) | 10.6 nM (active) | 239 nM (active) | 150 nM (active) | inactive | 75 nM (active)
CCN(CC)c1ccc(C(=C2C=CC(=[N+](CC)CC)C=C2)c2ccccc2)cc1 | 1510 nM (active) | 94.4 nM (active) | 106 nM (active) | 106 nM (active) | 2390 nM (active) | 2660 nM (active) | inactive | 473 nM (active)
CC1(O)CCC(C(C)(C)O)CC1 (stereo not drawn) | inactive | inactive | inactive | inactive | inactive | inactive |  | 
CS(=O)(=O)NC(=O)CCC/C=C\C[C@H]1C(=O)C[C@@H](O)[C@@H]1/C=C/[C@H](O)COc1ccccc1 | inactive | inactive | inactive | inactive | inactive | inactive |  | 
O=C(O)C1CCCN1 (stereo not drawn) | inactive | inactive | inactive | inactive | inactive | inactive |  | 
CC(=O)N[C@@H]([C@@H](O)[C@H](O)[C@H](O)CO)[C@@H](O)CC(=O)C(=O)O | inactive | inactive | inactive | inactive | inactive | inactive |  | 
CC(C)(C)CC(C)(C)c1cc(Cc2cc(C(C)(C)CC(C)(C)C)cc(-n3nc4ccccc4n3)c2O)c(O)c(-n2nc3ccccc3n2)c1 | inactive | inactive | inactive | inactive | inactive | inactive |  | 
COC(=O)[C@@H](N)CS | inactive | inactive | inactive | inactive | inactive | inactive |  | 
